Five compounds from PubChem BioAssay (EPA / NIEHS) can be followed below.

Read-out in test [1]: Vascular endothelial growth factor receptor 2 (Homo sapiens) (UniProt P35968)
The test is described as follows: BSK_4H_VEGFRII: BioMAP Diversity Plus: 4H Assay for Vascular endothelial growth factor receptor 2 (VEGFR2) Biomarker Activity (AID 2283031).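 For AC50: cell-surface VEGFR2 protein level quantified by ELISA.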 The settings on record: primary human endothelial cells (HUVEC); actives raise or lower the signal. In short, it runs like this: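 ELISA read-out of VEGFRII in primary human umbilical vein endothelium, taken 24 h after chemical treatment. Responses are expressed relative to DMSO, with bidirectional fitting.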

Read-out in test [2]: Human Leukocyte Antigen - DR isotype (HLADR), HLA-DRA (gene 3122)
In words: BSK_BE3C_HLADR: BioMAP Diversity Plus: BE3C Assay for Human Leukocyte Antigen - DR isotype (HLADR) Biomarker Activity (AID 2283032). The settings on record: primary human bronchial epithelial cells; actives raise or lower the signal. In short, it runs like this: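 ELISA read-out of HLA-DR on human lung bronchial epithelial primary cells, measured 24 h post-dosing. Both increases and decreases were scored relative to DMSO vehicle.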

Read-out in test [3]: Vascular cell adhesion molecule 1 (VCAM1), VCAM1 (gene 7412)
The test is described as follows: BSK_4H_VCAM1: BioMAP Diversity Plus: 4H Assay for Vascular cell adhesion molecule 1 (VCAM1) Biomarker Activity (AID 2283033).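 For outcome: cell-surface VCAM-1 protein measured by ELISA.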 The settings on record: primary human endothelial cells (HUVEC); actives raise or lower the signal. In a few lines: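 ELISA read-out of VCAM-1 on human umbilical vein endothelium 24 hours after chemical dosing; gain or loss of signal was fitted relative to DMSO, with sulforhodamine B staining of parallel cultures flagging overt cytotoxicity.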

Read-out in test [4]: Interferon-gamma inducible Protein 10 (IP10), CXCL10 (gene 3627)
In words: BSK_BE3C_IP10: BioMAP Diversity Plus: BE3C Assay for Interferon-gamma inducible Protein 10 (IP10) Biomarker Activity (AID 2283034). The settings on record: primary human bronchial epithelial cells; actives raise or lower the signal. In short, it runs like this: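 Chemical is dosed onto human lung bronchial epithelial primary cells, cultures are incubated 24 h, and IP-10 is then quantified by ELISA. Gain or loss of signal is fitted in both directions relative to DMSO.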

Read-out in test [5]: Monokine induced gamma interferon (MIG), CXCL9 (gene 4283)
In words: BSK_BE3C_MIG: BioMAP Diversity Plus: BE3C Assay for Monokine induced gamma interferon (MIG) Biomarker Activity (AID 2283035). The settings on record: primary human bronchial epithelial cells; actives raise or lower the signal. In short, it runs like this: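 ELISA read-out of MIG in human lung bronchial epithelial primary cultures, 24 h post-dosing. Bidirectional curve fit vs DMSO baseline.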

Read-out in test [6]: Plasminogen activator inhibitor-1 (PAI1), SERPINE1 (gene 5054)
The test is described as follows: BSK_BE3C_PAI1: BioMAP Diversity Plus: BE3C Assay for Plasminogen activator inhibitor-1 (PAI1) Biomarker Activity (AID 2283037). The settings on record: primary human bronchial epithelial cells; actives raise or lower the signal. In short, it runs like this: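 Primary human lung bronchial epithelial cells; chemical dosing; 24 h; PAI-1 measured by ELISA; bidirectional fit referenced to DMSO as negative control.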

Read-out in test [7]: urokinase plasminogen activator (uPA), PLAU (gene 5328)
In words: BSK_BE3C_uPA: BioMAP Diversity Plus: BE3C Assay for urokinase plasminogen activator (uPA) Biomarker Activity (AID 2283038).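 For outcome: uPA protein level quantified by ELISA in cell cultures; uPA read one day after compound addition.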 The settings on record: primary human bronchial epithelial cells; actives raise or lower the signal. In short, it runs like this: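 Bronchial epithelial cells (human, primary); chemical 24 h; uPA by ELISA; bidirectional fit vs DMSO. SRB (0.1%, after 10% TCA fixation, 560 nm) in parallel cultures for cytotoxicity.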

Read-out in test [8]: Urokinase-type plasminogen activator receptor (uPAR), PLAUR (gene 5329)
In words: BSK_BE3C_uPAR: BioMAP Diversity Plus: BE3C Assay for Urokinase-type plasminogen activator receptor (uPAR) Biomarker Activity (AID 2283039).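 For outcome: uPAR protein level measured by ELISA on the cells; cells exposed to compound for one day before measurement.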 The settings on record: primary human bronchial epithelial cells; actives raise or lower the signal. In a few lines: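 Human bronchial epithelial primary cells; chemical exposure 24 h; uPAR by ELISA; bidirectional fit vs DMSO control.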

Read-out in test [9]: Interleukin-6 (IL6), IL6 (gene 3569)
The test is described as follows: BSK_CASM3C_IL6: BioMAP Diversity Plus: CASM3C Assay for Interleukin-6 (IL6) Biomarker Activity for (AID 2283040). The settings on record: primary human coronary artery smooth muscle cells; actives raise or lower the signal.

Read-out in test [10]: Tissue plasminogen activator (tPA), PLAT (gene 5327)
In words: BSK_BE3C_tPA: BioMAP Diversity Plus: BE3C Assay for Tissue plasminogen activator (tPA) Biomarker Activity (AID 2283041).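 For outcome: tPA level quantified by ELISA one day after compound addition.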 The settings on record: primary human bronchial epithelial cells; actives raise or lower the signal. In a few lines: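 Primary human lung bronchial epithelial cultures receive test chemical; after 24 h, tPA is quantified by ELISA, and gain or loss of signal is fitted bidirectionally relative to DMSO baseline.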

Read-out in test [11]: Interleukin-8 (IL8), CXCL8 (gene 3576)
In words: BSK_CASM3C_IL8: BioMAP Diversity Plus: CASM3C Assay for Interleukin-8 (IL8) Biomarker Activity (AID 2283042).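 Note: IL-8 protein level quantified by ELISA.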 The settings on record: primary human coronary artery smooth muscle cells; actives raise or lower the signal.

Read-out in test [12]: Human Leukocyte Antigen - DR isotype (HLADR), HLA-DRA (gene 3122)
In words: BSK_CASM3C_HLADR: BioMAP Diversity Plus: CASM3C Assay for Human Leukocyte Antigen - DR isotype (HLADR) Biomarker Activity (AID 2283043).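 Note: cell-surface HLA-DR protein level quantified by ELISA.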 The settings on record: primary human coronary artery smooth muscle cells; actives raise or lower the signal.

Read-out in test [13]: Macrophage colony-stimulating factor (MCSF), CSF1 (gene 1435)
The test is described as follows: BSK_CASM3C_MCSF: BioMAP Diversity Plus: CASM3C Assay for Macrophage colony-stimulating factor (MCSF) Biomarker Activity (AID 2283044).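 Note: M-CSF protein amount quantified by ELISA after 24 h exposure.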 The settings on record: primary human coronary artery smooth muscle cells; actives raise or lower the signal.

Read-out in test [14]: Low-density lipoprotein receptor (LDLR), LDLR (gene 3949)
The test is described as follows: BSK_CASM3C_LDLR: BioMAP Diversity Plus: CASM3C Assay for Low-density lipoprotein receptor (LDLR) Biomarker Activity (AID 2283045).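 Note: LDLR protein level on the cell surface quantified by ELISA.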 The settings on record: primary human coronary artery smooth muscle cells; actives raise or lower the signal.

Read-out in test [15]: Monocyte Chemoattractant Protein-1 (MCP1), CCL2 (gene 6347)
The test is described as follows: BSK_CASM3C_MCP1: BioMAP Diversity Plus: CASM3C Assay for Monocyte Chemoattractant Protein-1 (MCP1) Biomarker Activity (AID 2283046).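 Note: MCP-1 level quantified by ELISA 24 h after dosing.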 The settings on record: primary human coronary artery smooth muscle cells; actives raise or lower the signal.

Test [16] is described as follows: BSK_CASM3C_Proliferation: Cell Proliferation Assessment in the BioMAP Diversity Plus: CASM3C Assay (AID 2283047).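 Note: sulforhodamine B total protein stain as relative cell number at 560 nm; sub-confluent cells exposed 48 h before staining; fitted both ways against DMSO so gain or loss of cell number.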 The settings on record: primary human coronary artery smooth muscle cells.
Read-out in test [17]: Monokine induced gamma interferon (MIG), CXCL9 (gene 4283)
In words: BSK_CASM3C_MIG: BioMAP Diversity Plus: CASM3C Assay for Monokine induced gamma interferon (MIG) Biomarker Activity (AID 2283048).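 Note: MIG protein level measured by ELISA.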 The settings on record: primary human coronary artery smooth muscle cells; actives raise or lower the signal.

Read-out in test [18]: serum amyloid A (SAA), SAA1 (gene 6288)
The test is described as follows: BSK_CASM3C_SAA: BioMAP Diversity Plus: CASM3C Assay for serum amyloid A (SAA) Biomarker Activity (AID 2283049).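 Note: SAA protein level quantified by ELISA.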 The settings on record: primary human coronary artery smooth muscle cells; actives raise or lower the signal.

Test [19] can be described thus: BSK_CASM3C_SRB: Viability Assessment in the BioMAP Diversity Plus: CASM3C Assay (AID 2283050).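 Note: total protein by SRB staining as cytotoxicity measure in parallel cultures.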 The settings on record: primary human coronary artery smooth muscle cells.
Read-out in test [20]: Transforming growth factor beta 1 (TGFb1), TGFB1 (gene 7040)
In words: BSK_BE3C_TGFb1: BioMAP Diversity Plus: BE3C Assay for Transforming growth factor beta 1 (TGFb1) Biomarker Activity (AID 2283036;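 note: TGF-b1 protein level measured by ELISA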). The settings on record: primary human bronchial epithelial cells; actives raise or lower the signal. In a few lines: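 Primary human lung bronchial epithelial cells; compound exposure 24 h; TGF-b1 by ELISA; bidirectional fit, DMSO baseline. Parallel SRB total-protein staining for cytotoxicity.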

Where “and” joins values, the source holds several entries; their conditions need not be identical. Equal values may be shown once. Some compounds were tested as several samples or in several runs, with calls that do not always agree. Calls of active or inactive are those of the source. Rule for the calls: active = hit-call score of the fitted dose curve at least 0.9, where 1 is the maximum; inactive = score below 0.9.

As a reminder, the AC50 is the midpoint of the concentration-response curve, whichever way the signal moves. Take `Oc1c(Cl)cc(Cl)cc1Sc1cc(Cl)cc(Cl)c1O`: the half-maximal activity concentration (AC50) in test [1] was 5.09 µM (active) and 4.99 µM (active); in test [2], 3.56 µM (active) and 3.35 µM (active); in [3] it was 12.8 µM (active); in [4], 4.76 µM (active); in [5], 6.66 µM (active) and 7.75 µM (active); in [6], 4.59 µM (active). Further, the AC50 in test [7] was 5.33 µM (active) and 5.44 µM (active); in test [8], 1.8 µM (active) and 1.83 µM (active); in [10], 4.32 µM (active) and 3.03 µM (active); in [12], 9.1 µM (active) and 7.2 µM (active); in [13], 12.6 µM (active) and 11.8 µM (active); in test [16], 15.8 µM (active) and 12.1 µM (active). Further, the AC50 is 20.2 µM (active) and 26.6 µM (active) in [17]; 20 µM (active) in test [18]; 17.1 µM (active) in test [19]. Further, the result in [9], in test [11], in test [14], in [15] and in [18] was inactive.
With `Cc1ccc(C(=O)c2ccccc2)cc1`, the outcome in [1], in [2], in [4], in test [5], in [20] and in [6] was inactive. Besides, the outcome in [7], in test [8], in test [9], in test [10], in test [13] and in test [14] was inactive. Also, the outcome in test [15], in test [16], in test [17], in test [18] and in [19] was inactive. Further, the AC50 in [3] was 30.2 µM (active); in test [11], 0.0224 µM (active); in [12], 3.97 µM (active).
Consider `Cc1cccc2c1ccc1ccccc12`, for which the result in [1], in test [2], in [3], in [4], in test [5] and in test [20] was inactive. For the same compound, the result in [6], in [7], in test [8], in [9], in test [10] and in test [11] was inactive. For the same compound, the outcome in test [12], in test [13], in test [14], in test [15], in [16] and in [17] was inactive. The outcome in [18] and in test [19] was inactive.
Regarding `C=COC(=O)C(C)(C)CCCCCC`, the AC50 is 25.6 µM (active) in [1]; 24.8 µM (active) in test [2]; 30.2 µM (active) in test [3]; 33.5 µM (active) in test [4]; 29.4 µM (active) in test [6]; 20 µM (active) in test [7]. Further, the half-maximal activity concentration (AC50) in [9] was 32 µM (active); in [10], 20 µM (active); in [12], 35.9 µM (active); in test [13], 32 µM (active); in test [15] it was 20 µM (active); in test [16], 37.8 µM (active). In addition, the half-maximal activity concentration (AC50) was 32.6 µM (active) in [17] and 31.9 µM (active) in test [19]. For the same compound, the result in test [5], in test [20], in [8], in [11], in [14] and in [18] was inactive.
For `CCC(C)c1ccccc1O` (stereo not given), the outcome in test [1], in test [2], in [3], in test [4], in [5] and in [20] was inactive. For the same compound, the result in test [6], in [7], in test [8], in [9], in test [10] and in [11] was inactive. The outcome in test [12], in test [13], in test [14], in test [15], in test [16] and in [17] was inactive. Also, the outcome in [18] and in test [19] was inactive.
